# Data: PubChem BioAssay AID2013 (Sanford-Burnham Center for Chemical Genomics, 2009)
# Hit rate of the full screen: of about 290,000 compounds, about 370 (0.13%) were called active. For the sample, actives were picked, then their nearest neighbours and some compounds at random. Potency and affinity values are given separately. Unmarked numbers belong to inactive results.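 The calls were made as follows: active = spots per cell inhibited over 60%, with over 100 cells counted and total cytoplasm intensity under 500,000; inconclusive = wells with under 100 cells, flagged as likely toxic; inactive = the rest.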
# Target: G-protein coupled receptor 55 (Homo sapiens) (UniProt Q9Y2T6)
# Test: inhibition of LPI-stimulated GPR55 beta-arrestin translocation – imaging, U2OS, beta-arrestin-GFP, LPI agonist, primary screen (AID 2013);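 also: U2OS cells stably carrying GPR55 and arrestin-GFP stimulated by 5 µM LPI near EC80; imaged beta-arrestin-GFP aggregate spots per cell after agonist stimulation; plate controls were LPI-stimulated DMSO wells for no effect and DMSO wells without LPI for full effect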
# Details: LPI antagonism, at 10 µM, hits give high values
# G-protein coupled receptor 55 (Homo sapiens), sequence (Q9Y2T6 whole entry, looked up): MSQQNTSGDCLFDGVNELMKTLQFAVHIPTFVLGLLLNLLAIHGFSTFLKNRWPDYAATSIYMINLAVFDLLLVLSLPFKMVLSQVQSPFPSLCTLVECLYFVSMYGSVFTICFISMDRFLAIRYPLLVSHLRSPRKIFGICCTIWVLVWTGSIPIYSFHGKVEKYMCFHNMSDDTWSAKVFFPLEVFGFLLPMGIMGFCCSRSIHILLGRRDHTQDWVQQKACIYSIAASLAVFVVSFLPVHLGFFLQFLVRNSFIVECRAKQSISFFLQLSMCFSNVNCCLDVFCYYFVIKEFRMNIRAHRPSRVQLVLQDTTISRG
row,Structure (SMILES),inhibition
1,Cc1ccc(C)c(N2CCN(C(=O)Cn3ncc4c([nH]c5ccc(C)cc54)c3=O)CC2)c1,0.4%
2,O=C(O)c1ccccc1NCc1ccsc1,-6.3%
3,COc1ccc(OC)c(-c2csc(N(CC3CCCO3)C(=O)Cc3ccccc3)n2)c1 (stereo not drawn),17.6%
4,CCn1c(Cn2nnc(-c3ccccc3)n2)nnc1SCC(=O)Nc1ccccc1,-10.2%
5,Cc1cccc(Cc2cnc(N3C(=N)SC(c4ccccc4)C3=O)s2)c1 (stereo not drawn),2.3%
6,Cc1cc(C)cc(NC2=C(N)C(=O)c3ccccc3C2=O)c1,6.8%
7,CCc1ccc(CCC(=O)Nc2nccs2)o1,2.3%
8,Cc1cc(=O)c(C(=O)O)nn1-c1ccccc1C(F)(F)F,-0.4%
9,N=C1S/C(=C\c2cccc3ccccc23)C(=O)N1c1ccc(F)cc1,-1.5%
10,O=S1(=O)Cc2cc3ccccc3cc2C1,16.4%
11,Cc1cccc(C)c1-n1cccc1/C=C1\SC(=S)N(c2cccc(C(=O)O)c2)C1=O,21.8%
12,O=C(NC12CC3CC(CC(C3)C1)C2)c1ccc(-c2ccccc2Cl)o1,-9.4%
13,Cc1ccc(CSCCNC(=O)c2ccc(N(C)S(=O)(=O)c3ccccc3)cc2)cc1,4.4%
14,COc1ccc(C2c3ccc4ccccc4c3Oc3ncn(Cc4ccco4)c(=N)c32)cc1OC (stereo not drawn),96.1%
15,Cc1ccnc2c(N3C(=O)C4C5c6ccccc6C(c6ccccc65)C4C3=O)cccc12 (stereo not drawn),13.1%
16,COc1ccc(-c2cc(C(=O)N3CCN(c4ccccc4O)CC3)c3ccccc3n2)cc1OC,13.3%
17,CN=C1CC(C)(C)CC(=O)/C1=C(/O)CCC(=O)NC,11.2%
18,O=S(=O)(NC1CCCCC1Oc1ccccc1)c1ccc(Cl)cc1 (stereo not drawn),12.4%
19,CCOc1ccc(NC(=O)c2ccccc2OCC(=O)c2ccc(C)cc2)cc1,-16%
20,CCN1C(=O)C(O)(CC(=O)c2ccccn2)c2ccccc21 (stereo not drawn),12%
21,CCOC(=O)c1cc2c(=O)n3cccc(C)c3nc2n(C)c1=N,4.1%
22,Nc1cc(=O)[nH]c(SC/C=C/c2ccccc2)n1,-21.6%
23,Cc1ccc(C(=O)NC2CCN(CC(=O)Nc3c(C)cc(C)cc3C)CC2)cc1,3.2%
24,COCCN(CCOC)C(=S)Nc1ccccc1,12.7%

row,Structure (SMILES),inhibition
1,Cc1ccc(OCc2cn3cccnc3n2)cc1,12.3%
2,CC[n+]1c(/C=C/c2ccc(N(C)C)cc2)ccc2ccccc21,-0.1%
3,COC(=O)C1=C(C)N(Cc2ccccc2)C(=NCc2cc(OC)c(OC)c(OC)c2)N[C@H]1c1cccc(F)c1,8.9%
4,COc1ccccc1-c1c(-c2ccc(O)cc2O)n[nH]c1C(F)(F)F,5.7%
5,N=C1SCC(=O)N1c1ncc(Cc2ccc(F)cc2)s1,12.6%
6,CCCCn1c(-c2nn(C)cc2Cl)n[nH]c1=S,2.5%
7,Cc1nc2ccccc2n1CC(O)Cn1c(C(F)(F)F)nc2ccccc21 (stereo not drawn),6.6%
8,CC(=O)Nc1ccc(S(=O)(=O)NCCC(=O)N2CCc3ccccc32)cc1,2.8%
9,CN1CCN(C(=O)c2cnn(-c3ccccc3)c2NC(=O)c2ccccc2Br)CC1,2.7%
10,COc1ccc2[nH]cc(C=O)c2c1,-7.9%
11,CCN1C(=S)N[C@@H](c2cccc(F)c2)C(C(=O)OC)=C1C,4.1%
12,Nc1ccc(N2CCCCC2)c(S(=O)(=O)Nc2ccc(Cl)cc2)c1,16.6%
13,Cc1ccc(NC(=O)Nc2cc(Cl)ccc2C2COC(=O)C2=N)cc1 (stereo not drawn),7.5%
14,O=C(CN1CCN(C(=O)c2ccco2)CC1)Nc1ccc(F)cc1F,10.4%
15,CCOc1ccc(C2(C)CC(=O)N(C)C2=O)cc1 (stereo not drawn),5.8%
16,CC(=O)C(Cl)C(=O)Nc1ccccc1 (stereo not drawn),-8.1%
17,C#CCn1c(CCNC(=O)c2ccco2)nc2ccccc21,-12.6%
18,Cc1ccc(NC(=O)COc2nsnc2N2CCOCC2)cc1Cl,-2.9%
19,N=C1C(c2nc(-c3ccc(Cl)cc3)cs2)=C(O)CN1CCCN1CCOCC1,14.9%
20,Cc1cc(C)c(C2C(C#N)=C(N)Oc3n[nH]c(C)c32)cc1CN1CCCC1 (stereo not drawn),7.5%
21,CCCCC(=O)N(Cc1ccc(F)cc1)C1CCS(=O)(=O)C1 (stereo not drawn),-2.9%
22,Cn1c(=O)n(C/C=C/c2ccccc2)c(=O)c2c1nc1n2CCCN1Cc1ccccc1,12.5%
23,CCCc1ccc(Oc2cn[nH]c2-c2ccc(O)c(C)c2O)cc1,20.9%
24,O=C(NC12CC3CC(CC(C3)C1)C2)c1ccc([N+](=O)[O-])o1,1.3%

row,Structure (SMILES),inhibition
1,COc1ccc(NS(=O)(=O)c2ccc3nc(COc4ccc5ccccc5c4)[nH]c3c2)cc1,20.6%
2,Cc1ccc(OCCN2CCN(CC(O)Cn3c4ccccc4c4ccccc43)CC2)cc1 (stereo not drawn),72.6% (active)
3,CCCCOc1ccccc1NC(=O)c1ccco1,13.2%
4,O=C(CCc1ccccc1Cl)NC1CCCN(c2ccc(C(F)(F)F)cn2)C1 (stereo not drawn),5%
5,CCOC(=O)C1C(C(=O)OCC)C1(c1ccccc1)c1ccccc1 (stereo not drawn),94.1% (active)
6,CN(C(=O)c1ccccc1OCc1ccc(Cl)cc1)c1ccccc1,4.2%
7,O=C(NCCCN1CCN(c2ccc(F)cc2)CC1)NC12CC3CC(CC(C3)C1)C2,-1.6%
8,O=C(COC(=O)c1cc(S(=O)(=O)N2CCc3ccccc3C2)ccc1Cl)NCc1ccco1,7.3%
9,CCOC(=O)c1ccc(NC(=O)c2ccc3c(c2)C(=O)N(Cc2cccnc2)C3=O)cc1,-16.9%
10,S=C1Cc2ccccc2N1,-4.5%
11,CNC(=O)c1ncoc1-c1ccc(Cl)cc1,12.3%
12,O=C(CSc1ccc(F)cc1)NC12CC3CC(CC(C3)C1)C2,-6%
13,NS(=O)(=O)c1ccc(NC(=O)C(Sc2ccccc2)c2ccccc2)cc1 (stereo not drawn),12.2%
14,CCc1noc(C)c1C(=O)N1CC(C)OC(C)C1 (stereo not drawn),22%
15,Cc1cccc(N(CC(=O)N2CCN(C)CC2)S(=O)(=O)c2ccccc2)c1,9.1%
16,COc1ccc(OC)c(-c2csc(N(CC3CCCO3)C(=O)C3CCCCC3)n2)c1 (stereo not drawn),82.9% (active)
17,Cc1ccc(NS(=O)(=O)c2cccc(C(=O)O)c2)cc1S(=O)(=O)N1CCCCC1,5.9%
18,O=S(=O)(/N=C/N1CCOCC1)c1ccc(Cl)cc1,8.2%
19,Cc1ccsc1C(=O)N(c1nc2ccccc2s1)c1c(C)cccc1C,9.7%
20,Cc1nnc(-c2cccc(Br)c2)c2cn(-c3ccccc3)nc12,9.1%
21,O=C(c1csc2ccccc12)n1cccn1,-12.1%
22,S=c1[nH]nc(CSCc2ccccc2Cl)n1-c1ccccc1,1%
23,O=C(O)c1cc(NS(=O)(=O)c2ccc(NCc3ccccc3)c([N+](=O)[O-])c2)cc(C(=O)O)c1,58.9%
24,O=C(Nc1nc(-c2ccc(Cl)cc2Cl)cs1)c1ccc(OCC2CCCO2)cc1 (stereo not drawn),96% (active)

row,Structure (SMILES),inhibition
1,CCCSc1ccc(-c2nn(-c3ccccc3)cc2/C=C(/C#N)C(=O)NCCCOC)cc1,-5.1%
2,COc1ccc(OC)c(-n2c(=O)c3ccccc3c3ccccc3c2=O)c1,9.4%
3,CNC(=S)N(CCc1c(C)[nH]c2ccc(C)cc12)Cc1cccs1,-0.9%
4,NC(=O)C1CCN(C(=O)C2CC(=O)N(c3ccc(F)cc3)C2)CC1 (stereo not drawn),-0.2%
5,O=C(Nc1ccccc1Cl)c1ccccc1,3.2%
6,COc1cccc(NC(=O)c2cccc(C(=O)Nc3cccc(OC)c3)c2)c1,-0.6%
7,COc1cccc(-c2csc(N3CCN(Cc4ccccc4)CC3)n2)c1,-6.9%
8,Cc1ccc(C(=O)N/C(=C/c2ccco2)C(=O)N2CCCCC2)cc1,-6.4%
9,COc1ccccc1NC(=O)CN1CCN(C2c3ccccc3-c3ccccc32)CC1,59.8%
10,O=C(Nc1ccc(F)cc1F)c1c(C(F)(F)F)ccnc1Oc1cccc(C(F)(F)F)c1,6.9%
11,CN(CC(=O)Nc1cccc(F)c1)C(=O)c1cc(S(=O)(=O)N(C)C)ccc1N1CCCC1,13.5%
12,O=C(O)c1cccc(S(=O)(=O)Nc2ccc(OCc3ccccc3)cc2)c1,1.6%
13,CC(C)C(=O)Nc1ccc(N2CCN(c3ccc(F)cc3)CC2)cc1,7.7%
14,COc1cc(/C=C2/C(=O)NN(c3ccc(C)c(Cl)c3)C2=O)cc([N+](=O)[O-])c1O,2.2%
15,COc1cc(/C=C2\C(=O)N(c3ccc(NC(C)=O)cc3)N=C2c2ccccc2)ccc1O,89.7% (active)
16,Cc1ccc(Cc2cnc(N3C(=N)SC(C)C3=O)s2)cc1 (stereo not drawn),16.2%
17,CCOC(=O)c1sc(NC(=O)c2cc(-c3ccccc3C)nc3ccccc23)c(C#N)c1C,-36.6%
18,CN(C)CC(C)(C)CNS(=O)(=O)c1ccc(Cl)s1,2.9%
19,COc1ccc(C)cc1NC(=O)CCNS(=O)(=O)c1cccc2nonc12,6.9%
20,Cc1cc(C(=O)NCC23CC4CC(CC(C4)C2)C3)c(C)o1,72.6% (active)
21,CCCCCn1c(CNC(C)=O)nc2ccccc21,2.6%
